Measurements reported in PubChem BioAssay (NCI).
About 83,000 compounds went through this panel and 20% of them were active in at least one assay; those are over-represented in the sample as a whole.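 Plates (96-well) were seeded with cells, treated with compound at one concentration, and incubated for 48 hours before percent growth was determined.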 Activity calls are given as the source filed them. The calls were made as follows: active = growth percent below 10; inactive = the rest.

What follows are compounds tested on SK-MEL-5 melanoma (assay: NCI-60 one-dose screen, 48 h (100 = growth as untreated, 0 = no growth, -100 = all killed)). Settings: 10 µM unless noted.

| Structure (SMILES) | growth |
| --- | --- |
| ClCCN(CCCl)Cc1ccc(Nc2ccnc3cc(Cl)ccc23)cc1 | 54.2% (inactive) |
| N#CCCNc1ccccc1 | 107% (inactive) |
| C[C@]12CCc3sc(NCCc4ccccc4)nc3C1=CC[C@@H]1[C@@H]2CC[C@]2(C)C(=O)CC[C@@H]12 | 66% (inactive) |
| Cc1cnc(/C=C/C(=O)O)cc1-c1cc2c(cc1C)C(C)(C)CCC2(C)C | 62.8% (inactive) |
| C[C@@H]1CCC2[C@@H](C)[C@H](OC(=O)CCC(=O)NCCNC(=O)Cc3cc(=O)oc4cc(N(C)C)ccc34)O[C@@H]3O[C@]4(C)CC[C@@H]1C23OO4 (stereo not given in full) | 33.2% (inactive) |
| CCN(CCO)C(Cc1ccccc1)c1ccccc1 (stereo not given) | 104% (inactive) |
| CC1=C2[C@@H](CC1)[C@]1(C)O[C@@](C(C)C)(C[C@H]1O)[C@H]2OC(=O)C1CC1c1ccccc1 (stereo not given in full) | 85.4% (inactive) |
| COC(=O)[C@@H](C)C[C@H](Cc1ccccc1)NC(=O)c1nc([C@@H](C[C@H](C(C)C)N(C)C(=O)[C@@H](NC(=O)[C@H]2C[C@H](O)CCN2C)C(C)C)OC(C)=O)sc1C(C)C | -24% (active) |
| COc1cc(C=Nc2cc(Cl)cc(Cl)c2)ccc1N(CCCl)CCCl | 93.9% (inactive) |
| COC(=O)[C@@H](C)C[C@H](Cc1ccccc1)NC(=O)c1csc([C@@H](C[C@H](C(C)C)N(C)C(=O)[C@@H](NC(=O)[C@H]2CCCN2C)C2CC2)OC(C)=O)n1 | -52.1% (active) |
| NC(=S)c1cn(C2OC(CO)C(O)C2O)c2ncnc(N)c12 (stereo not given) | -73.7% (active) |
| O=C(N/N=C/c1ccc(N(CCCl)CCCl)cc1)c1cccc2ccccc12 | 70.6% (inactive) |
| Oc1ccc2c3c1OC1[C@@H](O)CC[C@@]4(O)[C@@H](C2)N(CC2CCC2)CC[C@]314 (stereo not given in full) | 92.5% (inactive) |
| CCOC(=O)[C@@H](C)C[C@H](Cc1ccccc1)NC(=O)c1csc([C@@H](C[C@H](C(C)C)N(C)C(=O)[C@@H](NC(=O)[C@H]2C[C@H](O)CCN2C)C(C)C)OC(C)=O)n1 | -4.08% (active) |
| COC(=O)C12CC(NC(=O)c3csc([C@@H](C[C@H](C(C)C)N(C)C(=O)[C@@H](NC(=O)[C@H]4CCCCN4C)C(C)C)OC(C)=O)n3)(C1)C2 | -38.8% (active) |
| COC(=O)[C@@H](C)C[C@H](Cc1ccccc1)NC(=O)c1csc([C@@H](C[C@H](C(C)C)N(C)C(=O)[C@H](C)NC(=O)[C@H]2CCCCN2C)OC(C)=O)n1 | 19.3% (inactive) |
| O=C(CCCCCNC1=CC(=O)c2ccccc2C1=O)NCCC[Te]c1ccccc1 | -92.9% (active) |
| CC(=O)O[C@H](C[C@H](C(C)C)N(C)C(=O)[C@@H](NC(=O)[C@H]1CCCCN1C)C(C)(C)C)c1nc(C(=O)N[C@@H](Cc2ccccc2)C[C@H](C)C(=O)O)cs1 | -50.6% (active) |
| COc1ccc(/C=C\c2cc(OC)c(OC)c(OC)c2)cc1OCC(=O)Nc1nc2ccc(F)cc2s1 | -0.28% (active) |
| COc1ccc(C(=O)c2cc(OC)c(OC)c(OC)c2)cc1OC(C)=O | -35.1% (active) |
| C[C@]12C[C@@H](CO)[C@H](O)C[C@@H]1CC[C@@H]1[C@@H]2CC[C@]2(C)[C@@H](O)CC[C@@H]12 | 103% (inactive) |
| N#CC1(C#N)C(c2ccc(N(CCCl)CCCl)cc2)OC23CCCCC2C1(C#N)C(=N)O3 (stereo not given) | 83.3% (inactive) |
| O=[N+]([O-])c1ccc([Se]C2CCCCC2Cl)c([N+](=O)[O-])c1 (stereo not given) | 68.6% (inactive) |
| COc1ccc(-n2c(C)nc3cc(OC)c(OC)cc3c2=O)cc1OC | 104% (inactive) |
| O=[As](O)(O)c1ccccc1[As](=O)(O)O | 107% (inactive) |
| COC(=O)[C@@H](C)C[C@H](Cc1ccccc1)NC(=O)c1csc([C@@H](C[C@H](C(C)C)N(C)C(=O)C2(NC(=O)[C@H]3CCCCN3C)CC2)OC(C)=O)n1 | -40.2% (active) |
| CN1C(=O)C23CC4(C56CC78SSC(CO)(C(=O)N7C5Nc5ccccc56)N(C)C8=O)c5ccccc5NC4N2C(=O)C1(CO)SS3 (stereo not given) | -95% (active) |
| CCNc1nc(Cl)nc(NCC)n1 | 98.2% (inactive) |
| COc1ccc(C2=CC(c3ccc(OC)c(OC)c3)c3c(c4ccccc4oc3=O)O2)cc1OC (stereo not given) | 17.1% (inactive) |
| COC(=O)[C@H](Cc1ccccc1)NNC(=O)c1csc([C@@H](C[C@H](C(C)C)N(C)C(=O)[C@@H](NC(=O)[C@H]2CCCCN2C)C2CC2)OC(C)=O)n1 | -42.3% (active) |
